For twelve compounds, outcome and AC50 results are on record in PubChem BioAssay (EPA / NIEHS).

For assay [1], the target named is human Thromboxane A2 Receptor (TXA2), TBXA2R (gene 6915) (UniProt P21731). Put plainly: NVS_GPCR_hTXA2: NovaScreen (NVS) G Protein-Coupled Receptor Assay for human Thromboxane A2 Receptor (TXA2) (AID 2283282).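 Note: actives reduce bound radioligand signal relative to DMSO baseline.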 A digest of the protocol:
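Human platelet membranes tested for radioligand displacement by filtration and scintillation counting 1 h post-dose. Screened in duplicate at 25 uM; activity fitted as signal loss relative to DMSO.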

Assay [2] has as its target human Orphanin, Opioid Related Nociceptin Receptor 1 (ORL1), OPRL1 (gene 4987) (UniProt P41146). Put plainly: NVS_GPCR_hORL1: NovaScreen (NVS) G Protein-Coupled Receptor Assay for human Orphanin, Opioid Related Nociceptin Receptor 1 (ORL1) (AID 2283283). In a few lines:
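Cell-free binding using HEK293-derived receptor protein: radioligand displacement measured by filter scintillation 1 hour after dosing. Primary testing at 25 uM in duplicate, followed by singleton concentration series up to 50 uM; DMSO served as negative control.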

For assay [3], the target named is human Opioid Receptor Mu (Opiate Mu), OPRM1 (gene 4988) (UniProt P35372). Put plainly: NVS_GPCR_hOpiate_mu: NovaScreen (NVS) G Protein-Coupled Receptor Assay for human Opioid Receptor Mu (Opiate Mu) (AID 2283290).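 Note: hits lower bound tracer signal versus DMSO meaning displacement of the ligand.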 In a few lines: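 Primary screen in duplicate at 25 uM, with actives followed in concentration series. CHO-derived receptor membranes, cell-free; bound radioligand read by scintillation counting after filtration at 2.5 h, decrease scored against DMSO.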

In assay [4] the target is rat Adrenergic Receptor, Alpha 2 (Adra2), Non-selective Binding, Adra2a (gene 25083) (UniProt P22909). Kind of assay: NVS_GPCR_rAdra2_NonSelective: NovaScreen (NVS) G Protein-Coupled Receptor Assay for rat Adrenergic Receptor, Alpha 2 (Adra2), Non-selective Binding (AID 2283299). A digest of the protocol:
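Filter-based scintillation counting of radioligand binding to rat cortical membrane receptors, measured 1.25 hours post-dosing; loss of signal versus DMSO indicates displacement. Initial single-concentration duplicate at 25 uM, then concentration series.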

In assay [5] the test system is 5-hydroxytryptamine receptor 2C (pig). Kind of assay: NVS_GPCR_p5HT2C: NovaScreen (NVS) G Protein-Coupled Receptor Assay for pig Serotonin, 5-Hydroxytryptamine Receptor 2C (5HT2C) (AID 2283288). In a few lines: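 Radioligand displacement on membranes from pig choroid plexus, detected by filter scintillation counting after 1 h. Tested first at a single 25 uM in duplicate, then in concentration-response for actives; DMSO served as baseline.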

Assay [6] concerns the target mouse Cholecystokinin, CCK2 Receptor (CCKB), Cckbr (gene 12426) (UniProt P56481). Put plainly: NVS_GPCR_mCKKBCentral: NovaScreen (NVS) G Protein-Coupled Receptor Assay for mouse Cholecystokinin, CCK2 Receptor (CCKB) (AID 2283293). In a few lines:
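Mouse forebrain membrane preparation incubated 2 h with chemical and radioligand; bound radioactivity counted after filtration. Single-concentration duplicate screen at 25 uM, then concentration series to 50 uM max for hits, DMSO as baseline.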

The target of assay [7] is rat Serotonin, 5-Hydroxytryptamine Receptor 1 (5HT1), Non-Selective Binding, Htr1a (gene 24473) (UniProt P19327). Kind of assay: NVS_GPCR_r5HT1_NonSelective: NovaScreen (NVS) G Protein-Coupled Receptor Assay for rat Serotonin, 5-Hydroxytryptamine Receptor 1 (5HT1), Non-Selective Binding (AID 2283286). A digest of the protocol: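 Binding of a radioligand to rat cortex membranes is read by filtration and scintillation counting after 1 h. Compounds were screened at 25 uM in duplicate. Actives were then titrated to a top of 50 uM. DMSO is the baseline.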

Assay [8] addresses guinea pig Serotonin, 5-Hydroxytryptamine Receptor 4 (5HT4), HTR4 (gene 100135548) (UniProt O70528). Put plainly: NVS_GPCR_g5HT4: NovaScreen (NVS) G Protein-Coupled Receptor Assay for guinea pig Serotonin, 5-Hydroxytryptamine Receptor 4 (5HT4) (AID 2283294). A digest of the protocol:
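Compounds first screened in duplicate at 25 uM, actives followed up in concentration series. Binding measured as displacement of specific radioligand from guinea pig striatal membranes, 1 h, filter-based scintillation read-out versus DMSO baseline.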

The target of assay [9] is rat Serotonin, 5-Hydroxytryptamine Receptor (5HT), Non-Selective Binding, Htr1a (gene 24473) (UniProt P19327). Put plainly: NVS_GPCR_r5HT_NonSelective: NovaScreen (NVS) G Protein-Coupled Receptor Assay for rat Serotonin, 5-Hydroxytryptamine Receptor (5HT), Non-Selective Binding (AID 2283295). In a few lines:
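Rat cortex membrane preparation incubated 1 h with radioligand and test chemical; bound radioactivity counted after filtration. Screening began in duplicate at 25 uM with concentration-series follow-up; fitting relative to DMSO.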

For assay [10], the system named is rat Adrenergic, Alpha 1B Receptor (Adra1B), gene 24173. Put plainly: NVS_GPCR_rAdra1B: NovaScreen (NVS) G Protein-Coupled Receptor Assay for rat Adrenergic, Alpha 1B Receptor (Adra1B) (AID 2283297). In a few lines: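 Filter-binding radioligand competition on membranes from rat liver, read after 1 h by scintillation counting. Single-concentration duplicate screen at 25 uM, followed by concentration-response on actives, normalised to DMSO.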

For assay [11], the target named is rat Histamine Receptor (H3), Hrh3 (gene 85268) (UniProt Q9QYN8). Put plainly: NVS_GPCR_rH3: NovaScreen (NVS) G Protein-Coupled Receptor Assay for rat Histamine Receptor (H3) (AID 2283303). A digest of the protocol: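 Filter-binding radioligand competition on rat forebrain membranes, 1 h incubation; compounds screened at 25 µM in duplicate and followed in concentration series to 50 µM, loss of bound signal vs DMSO.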

The target of another assay is Adra2b (gene 24174) (UniProt P19328). Put plainly: NVS_GPCR_rmAdra2B: NovaScreen (NVS) G Protein-Coupled Receptor Assay for hybird cells Adrenergic, Alpha 2B Receptor (Adra2B) (AID 2283306). A digest of the protocol: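 Compounds screened first at 25 uM in duplicate, with actives followed up in concentration-response; specific radioligand displacement from hybrid neuroglioma/blastoma cell membrane preparations measured by filter scintillation counting after 1 h, normalized to DMSO.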

Assay [12] has as its target rat Opioid Receptor, Non-selective Sodium (Na+) Binding, Oprm1 (gene 25601) (UniProt P33535). Put plainly: NVS_GPCR_rOpiate_NonSelectiveNa: NovaScreen (NVS) G Protein-Coupled Receptor Assay for rat Opioid Receptor, Non-selective Sodium (Na+) Binding (AID 2283311). In a few lines: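 Filtration radioligand binding on rat forebrain membrane preparations, read 1.5 h after dosing. Single-concentration 25 µM primary screen in duplicate, followed by singleton concentration series to 50 µM max for actives; DMSO baseline.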

Usually AC50 stands for the midpoint of the concentration-response curve, whichever way the signal moves.

“And” between values parts separate entries of the source, which are not always exact repeats. Equal entries are not always repeated. Results filed as inconclusive are left out. The source made the active and inactive calls. Rule for the calls: active = hit-call score of the fitted dose curve at least 0.9, where 1 is the maximum; inconclusive = response in the unintended direction; inactive = score below 0.9.

human Opioid Receptor Mu (Opiate Mu), OPRM1 (gene 4988), sequence (P35372 whole entry, looked up): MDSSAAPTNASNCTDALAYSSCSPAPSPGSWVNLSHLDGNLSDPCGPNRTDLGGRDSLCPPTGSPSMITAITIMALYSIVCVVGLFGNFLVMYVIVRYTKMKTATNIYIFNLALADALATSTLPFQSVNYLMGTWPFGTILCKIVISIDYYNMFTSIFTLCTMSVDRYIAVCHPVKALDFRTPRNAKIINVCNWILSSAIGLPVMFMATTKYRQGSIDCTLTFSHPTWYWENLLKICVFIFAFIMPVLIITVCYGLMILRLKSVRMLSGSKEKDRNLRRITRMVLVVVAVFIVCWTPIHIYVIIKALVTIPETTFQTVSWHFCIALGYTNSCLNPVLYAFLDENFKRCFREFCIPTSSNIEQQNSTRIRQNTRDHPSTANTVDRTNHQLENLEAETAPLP
human Thromboxane A2 Receptor (TXA2), TBXA2R (gene 6915), sequence (P21731 whole entry, looked up): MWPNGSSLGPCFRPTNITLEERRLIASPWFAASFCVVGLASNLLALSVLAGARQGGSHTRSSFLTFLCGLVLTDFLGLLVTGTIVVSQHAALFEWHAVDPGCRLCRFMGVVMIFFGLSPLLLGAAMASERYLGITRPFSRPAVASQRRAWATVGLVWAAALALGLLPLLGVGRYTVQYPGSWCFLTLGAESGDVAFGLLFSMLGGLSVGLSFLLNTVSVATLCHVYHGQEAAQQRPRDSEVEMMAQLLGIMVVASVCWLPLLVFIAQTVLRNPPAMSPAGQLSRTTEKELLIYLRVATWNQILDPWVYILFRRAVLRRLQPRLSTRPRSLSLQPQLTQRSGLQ
rat Adrenergic Receptor, Alpha 2 (Adra2), Non-selective Binding, Adra2a (gene 25083), sequence (P22909 whole entry, looked up): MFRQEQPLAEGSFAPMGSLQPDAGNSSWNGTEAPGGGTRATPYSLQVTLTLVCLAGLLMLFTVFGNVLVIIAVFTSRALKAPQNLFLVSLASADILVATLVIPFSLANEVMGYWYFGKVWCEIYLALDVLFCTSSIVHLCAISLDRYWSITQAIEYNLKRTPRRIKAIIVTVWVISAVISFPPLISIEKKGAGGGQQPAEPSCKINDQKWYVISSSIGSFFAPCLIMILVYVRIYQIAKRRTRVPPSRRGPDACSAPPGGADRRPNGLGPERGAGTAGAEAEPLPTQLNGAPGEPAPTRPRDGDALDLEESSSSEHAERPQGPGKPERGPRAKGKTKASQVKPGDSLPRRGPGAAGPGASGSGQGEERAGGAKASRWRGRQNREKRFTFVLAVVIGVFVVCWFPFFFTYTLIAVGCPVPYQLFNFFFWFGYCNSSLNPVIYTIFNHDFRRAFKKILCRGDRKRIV
rat Serotonin, 5-Hydroxytryptamine Receptor (5HT), Non-Selective Binding, Htr1a (gene 24473), sequence (P19327 whole entry, looked up): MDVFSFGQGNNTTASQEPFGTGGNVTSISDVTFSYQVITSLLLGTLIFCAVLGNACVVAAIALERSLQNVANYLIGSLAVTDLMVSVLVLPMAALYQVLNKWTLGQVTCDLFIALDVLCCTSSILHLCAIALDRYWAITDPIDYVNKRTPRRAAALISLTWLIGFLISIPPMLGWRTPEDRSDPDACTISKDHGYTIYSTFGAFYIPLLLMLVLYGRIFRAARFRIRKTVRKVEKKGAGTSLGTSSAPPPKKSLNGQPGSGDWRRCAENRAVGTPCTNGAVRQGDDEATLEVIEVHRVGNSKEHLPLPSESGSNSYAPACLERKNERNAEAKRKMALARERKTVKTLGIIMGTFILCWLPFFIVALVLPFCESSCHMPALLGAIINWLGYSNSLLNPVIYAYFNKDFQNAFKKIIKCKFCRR
rat Serotonin, 5-Hydroxytryptamine Receptor 1 (5HT1), Non-Selective Binding, Htr1a (gene 24473), sequence (P19327 whole entry, looked up): as above
human Orphanin, Opioid Related Nociceptin Receptor 1 (ORL1), OPRL1 (gene 4987), sequence (P41146 whole entry, looked up): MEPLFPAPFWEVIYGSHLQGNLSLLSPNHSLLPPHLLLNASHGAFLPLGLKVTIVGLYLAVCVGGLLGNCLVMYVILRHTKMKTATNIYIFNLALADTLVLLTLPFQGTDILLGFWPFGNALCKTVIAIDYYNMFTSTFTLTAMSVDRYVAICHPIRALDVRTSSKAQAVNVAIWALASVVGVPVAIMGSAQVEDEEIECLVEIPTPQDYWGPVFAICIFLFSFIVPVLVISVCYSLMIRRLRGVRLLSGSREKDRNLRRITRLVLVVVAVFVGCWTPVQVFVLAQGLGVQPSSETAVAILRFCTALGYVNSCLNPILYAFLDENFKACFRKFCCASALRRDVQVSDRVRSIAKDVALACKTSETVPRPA
guinea pig Serotonin, 5-Hydroxytryptamine Receptor 4 (5HT4), HTR4 (gene 100135548), sequence (O70528 whole entry, looked up): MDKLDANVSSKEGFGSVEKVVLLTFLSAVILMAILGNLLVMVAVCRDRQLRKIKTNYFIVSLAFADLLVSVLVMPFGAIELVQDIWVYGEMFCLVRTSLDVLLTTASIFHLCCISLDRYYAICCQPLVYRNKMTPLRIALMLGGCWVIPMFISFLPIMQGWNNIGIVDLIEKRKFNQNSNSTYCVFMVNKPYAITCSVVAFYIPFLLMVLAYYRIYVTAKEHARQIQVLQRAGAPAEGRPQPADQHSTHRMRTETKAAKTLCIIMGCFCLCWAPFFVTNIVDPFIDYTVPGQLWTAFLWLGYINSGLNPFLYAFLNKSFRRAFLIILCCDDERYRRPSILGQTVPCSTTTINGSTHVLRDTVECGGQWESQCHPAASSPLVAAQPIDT
mouse Cholecystokinin, CCK2 Receptor (CCKB), Cckbr (gene 12426), sequence (P56481 whole entry, looked up): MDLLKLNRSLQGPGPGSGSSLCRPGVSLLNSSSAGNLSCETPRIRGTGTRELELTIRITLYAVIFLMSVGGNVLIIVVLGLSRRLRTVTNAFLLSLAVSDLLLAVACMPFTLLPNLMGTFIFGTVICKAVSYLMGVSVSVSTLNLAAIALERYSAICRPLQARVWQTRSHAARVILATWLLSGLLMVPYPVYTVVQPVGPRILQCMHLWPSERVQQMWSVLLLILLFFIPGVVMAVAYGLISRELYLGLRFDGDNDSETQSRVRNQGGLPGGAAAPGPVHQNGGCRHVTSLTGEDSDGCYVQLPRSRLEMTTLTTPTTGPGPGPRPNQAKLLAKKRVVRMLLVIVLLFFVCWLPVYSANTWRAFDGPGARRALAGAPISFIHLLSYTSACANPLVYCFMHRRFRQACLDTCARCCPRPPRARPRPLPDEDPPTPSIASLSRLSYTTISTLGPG
Adra2b (gene 24174), sequence (P19328 whole entry, looked up): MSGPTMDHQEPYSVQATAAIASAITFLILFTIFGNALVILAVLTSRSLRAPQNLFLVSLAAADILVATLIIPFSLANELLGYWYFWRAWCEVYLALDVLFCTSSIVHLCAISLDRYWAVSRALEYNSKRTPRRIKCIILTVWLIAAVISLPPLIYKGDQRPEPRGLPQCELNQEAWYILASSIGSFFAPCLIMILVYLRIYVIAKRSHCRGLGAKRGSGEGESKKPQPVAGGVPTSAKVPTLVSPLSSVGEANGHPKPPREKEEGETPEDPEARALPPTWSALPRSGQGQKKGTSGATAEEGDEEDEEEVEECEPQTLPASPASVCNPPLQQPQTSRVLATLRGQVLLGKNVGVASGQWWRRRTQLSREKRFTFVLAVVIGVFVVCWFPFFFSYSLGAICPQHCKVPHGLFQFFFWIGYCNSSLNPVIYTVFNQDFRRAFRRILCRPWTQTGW
rat Histamine Receptor (H3), Hrh3 (gene 85268), sequence (Q9QYN8 whole entry, looked up): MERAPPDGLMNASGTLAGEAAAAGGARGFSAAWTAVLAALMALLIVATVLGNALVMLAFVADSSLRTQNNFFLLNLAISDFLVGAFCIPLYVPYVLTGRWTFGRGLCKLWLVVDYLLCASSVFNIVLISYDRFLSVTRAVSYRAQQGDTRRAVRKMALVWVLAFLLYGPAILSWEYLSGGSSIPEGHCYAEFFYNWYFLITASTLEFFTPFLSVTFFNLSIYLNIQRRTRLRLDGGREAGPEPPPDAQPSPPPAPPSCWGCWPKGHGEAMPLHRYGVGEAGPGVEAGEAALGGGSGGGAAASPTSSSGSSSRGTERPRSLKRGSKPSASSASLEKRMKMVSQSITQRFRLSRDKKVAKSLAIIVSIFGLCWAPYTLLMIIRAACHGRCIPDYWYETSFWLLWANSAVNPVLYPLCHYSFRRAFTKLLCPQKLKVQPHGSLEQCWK
rat Opioid Receptor, Non-selective Sodium (Na+) Binding, Oprm1 (gene 25601), sequence (P33535 whole entry, looked up): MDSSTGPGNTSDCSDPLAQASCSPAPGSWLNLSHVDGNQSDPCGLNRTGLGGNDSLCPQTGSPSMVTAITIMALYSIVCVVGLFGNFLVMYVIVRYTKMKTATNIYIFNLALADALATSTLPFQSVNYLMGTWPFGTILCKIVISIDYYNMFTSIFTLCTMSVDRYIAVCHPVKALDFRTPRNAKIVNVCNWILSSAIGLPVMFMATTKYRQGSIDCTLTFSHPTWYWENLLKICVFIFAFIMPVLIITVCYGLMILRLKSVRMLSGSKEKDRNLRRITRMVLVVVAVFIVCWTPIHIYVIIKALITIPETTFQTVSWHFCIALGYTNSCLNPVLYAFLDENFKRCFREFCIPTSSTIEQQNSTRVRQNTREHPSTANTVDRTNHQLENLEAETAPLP

Turning to `NS(=O)(=O)O`, the outcome in assay [1] was inactive.

On to `NC(=NCCCCCCN=C(N)/N=C(\N)Nc1ccc(Cl)cc1)/N=C(\N)Nc1ccc(Cl)cc1`, for which the AC50 was 4.71 µM (active) in assay [2]; 3.32 µM (active) and 3.04 µM (active) in [3]; 17.6 µM (active) in assay [4].

On to `CC1=NN(c2ccccc2)C(=O)C1`, for which, in assay [1], the compound was called inactive.

Turning to `C=Cc1ccc(O)c(OC)c1`, the compound was classed as inactive in [1].

For `Clc1ccc(Nc2nnc(Cc3ccncc3)c3ccccc23)cc1`, the AC50 in assay [1] is 0.417 µM (active).

`CCCCCCCCCCCCCCCCCC[N+](C)(C)Cc1ccccc1`: in [3], the AC50 was 2.17 µM (active).

Turning to `O=C1OC2(c3ccccc31)c1cc(I)c(O)c(I)c1Oc1c2cc(I)c(O)c1I`, the AC50 in assay [1] was 1.24 µM (active); in [3] it was 0.0269 µM (active).

With `CCCCCCCCCCCCOS(=O)(=O)O`, the AC50 in [1] is 7.92 µM (active); in [3], 25 µM (active). The outcome in [5] was inactive.

As to `CCCCCCCC(OC)OC`, the AC50 in assay [1] was 0.0748 µM (active).

For `CN(Cc1cnc2nc(N)nc(N)c2n1)c1ccc(C(=O)N[C@@H](CCC(=O)O)C(=O)O)cc1`, the call in assay [5], in [3] and in assay [6] was inactive.

As for `CN(C)CCOC(c1ccccc1)c1ccccc1`, the AC50 in assay [7] is 6.56 µM (active); in assay [9], 7.06 µM (active); in assay [10] it was 9.65 µM (active); in assay [4], 8.43 µM (active); with Adra2b (gene 24174), 3.12 µM (active). In addition, the compound was classed as inactive in assay [3], in assay [8], in [11] and in [12].

For `CC(C)(C)c1ccc(O)c(O)c1`, the AC50 in [3] was 17.4 µM (active).
